GLA inh pH 4.5: qHTS Assay for Inhibitors of Human alpha-Galactosidase at pH 4.5 | Alpha-galactosidase A (Homo sapiens), P06280 | 230,000 tested, under 10 active | AID 1467, 2008 | activity change, negative = inhibition, % at 105 µM | purified enzyme, 4-MU-alpha-Gal fluorescence, pH 4.5;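 further: 0% = full activity with enzyme and -100% = basal without enzyme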
GAA glycogen: qHTS Assay for Inhibitors and Activators of Human alpha-Glucosidase Cleavage of Glycogen. Lysosomal alpha-glucosidase (Homo sapiens), P10253. recombinant GAA, glycogen substrate, Amplex Red glucose oxidase fluorescence. Potency, µM (series often up to 76.4 µM), inactives show top-dose activity change, negative = inhibition, actives largely listed as inhibitors. 0.38% of 300,000 active. AID 2100, 2009;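 further: potency means the concentration at half of the fitted maximal effect; 0% = full enzyme reaction and -100% = no-enzyme basal signal; the screen sought inhibitors and activators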
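qHTS, 1536-well; enzyme 4 nM final; cpd up to 77 uM; substrate bovine liver glycogen 30 ug; 50 mM citrate/phosphate pH 5.0, 0.01% Tween-20; 37 C, 40 min; Amplex Red detection 45 min RT; Hill fit → AC50.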
GLA spleen mod: qHTS Assay for Inhibitors and Activators of Human alpha-Galactosidase From Spleen Homogenate; Alpha-galactosidase A (Homo sapiens), P06280; human spleen homogenate, 4MU-alpha-Gal fluorescence, 40 min; Potency, µM (doses to about 80 µM), for inactives: at the top dose activity change, negative = inhibition, usual class: inhibitors; 0.008% of 240,000 active; AID 2107, 2009;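 further: potency means the concentration at half of the fitted maximal effect; 0% = enzyme with vehicle and -100% = no enzyme basal signal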
Target sequence (P06280 32-429 limits assumed): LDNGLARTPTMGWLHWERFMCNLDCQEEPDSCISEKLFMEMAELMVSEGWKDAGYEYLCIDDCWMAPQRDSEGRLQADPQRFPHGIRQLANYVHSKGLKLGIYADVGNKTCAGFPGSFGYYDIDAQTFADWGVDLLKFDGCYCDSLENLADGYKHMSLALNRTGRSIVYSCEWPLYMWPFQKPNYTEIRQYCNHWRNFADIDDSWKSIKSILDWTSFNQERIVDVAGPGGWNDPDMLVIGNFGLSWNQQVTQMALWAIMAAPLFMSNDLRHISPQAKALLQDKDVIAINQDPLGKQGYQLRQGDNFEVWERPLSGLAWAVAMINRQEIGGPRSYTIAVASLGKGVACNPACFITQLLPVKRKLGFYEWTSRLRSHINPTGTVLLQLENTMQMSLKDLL
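Inhibition or activation of alpha-galactosidase in human spleen homogenate is scored by 4-MU fluorescence after 40 min at 37C, pH 5.0, with 1 mM substrate. AC50s come from concentration-response fitted to the Hill equation.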
GAA spleen mod: qHTS Assay for Inhibitors and Activators of Human alpha-Glucosidase From Spleen Homogenate | 0.006% of 240,000 active | Potency, µM (titrated, usually from 79.9 µM), for inactives: top-dose activity change, negative = inhibition, usual class: inhibitors | human spleen homogenate, 4-MU-alpha-glucoside fluorescence;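 further: potency means the concentration at half of the fitted maximal effect; 0% = enzyme with vehicle and -100% = no enzyme basal signal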
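Enzyme source: human spleen homogenate, 1 ug/well. Buffer 50 mM citric acid/K phosphate pH 5.0, 0.01% Tween-20. 4-MU-alpha-glucoside 1 mM; 37 C x 40 min; NaOH/glycine stop; fluorescence.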
GAA inhib: qHTS Assay for Inhibitors of Human alpha-Glucosidase as a Potential Chaperone Treatment of Pompe Disease; purified human GAA, 4-MU-alpha-glucoside fluorescence; Potency, µM (top dose mostly 76.9 µM), inactives show top-dose activity change, negative = inhibition, most hits filed as inhibitors; 0.005% of 200,000 active; Lysosomal alpha-glucosidase (Homo sapiens), P10253;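 further: potency means the concentration at half of the fitted maximal effect; plate controls were uninhibited enzyme wells for no effect and no-enzyme background for full effect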
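Human enzyme at 4 nM with 400 uM 4-methylumbelliferyl-alpha-D-pyranoside, citrate/phosphate buffer pH 5.0, 0.005% Tween-20, 20 min at room temperature. Compounds up to 77 uM. 4-MU fluorescence (Ex 365/Em 440) read after NaOH/glycine stop; AC50 from Hill fit.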
Active calls of the source: *; ? = inconclusive; · = no result given; ! = not active in a repeat; [ ] = remark or other dose. In the library only some 0.4% were active in any assay of this set; here they are far more common. The call rests on the fitted dose curve; in most records, active means well fitted curve in the direction sought with a large enough effect; inconclusive means small, poorly fitted or top-dose-only effect, or another doubt; inactive means no such curve, though single readings can be large; an effect the other way counts as inactive or inconclusive.

SMILES	GLA inh pH 4.5	GAA glycogen	GLA spleen mod	GAA spleen mod	GAA inhib
COc1ccc(NC(=O)NNC(=O)C(O)(c2ccccc2)c2ccccc2)cc1	·	-7%[76.3 µM]	·	·	·
O=C(NNc1ccc(-c2csnn2)cc1)c1cc(Cl)cc(Cl)c1	1	?	-5%	1%	·
COC(=O)c1[nH]c2ccc(C)cc2c1NS(=O)(=O)c1ccc(F)cc1	8	10µM*	8%	-5%	8%
CN(C)c1ccc(-c2nc3ccccn3c2Nc2ccc3c(c2)OCCO3)cc1	·	18µM*	·	·	·
C=C1c2cccc(O)c2C(O)=C2C(=O)[C@@]3(O)C(O)=C(C(N)=O)C(=O)[C@@H](N(C)C)[C@@H]3[C@@H](O)[C@H]12	-1	·	-5%[29.1 µM]	6%[29.1 µM]	·
CC(C)(C)c1ccc(S(=O)(=O)c2cnc(SCC(=O)Nc3ccc4c(c3)OCCO4)[nH]c2=O)cc1	·	-17%[76.3 µM]	·	·	·
CC/C=C\C/C=C\C/C=C\C/C=C\C=C\C(O)CCCC(=O)O (centres undefined)	-2	·	5%	3%	·
CC(C)(C)C1CCC2(CC1)C(C#N)=C(SCC(=O)Nc1ccccc1)NC(=O)C2C#N (centres undefined)	-18	?	-1%	3%	?
CCN(CC)c1ccc(-c2nc3cnccn3c2NC2CCCC2)cc1	-25	9.9µM*	12%	-7%	3%
CN(C)c1ccc2c(-c3ccccc3)c3ccc(=[N+](C)C)cc-3oc2c1	·	·	11%	3%	·
COc1ccc(Cn2cc(C(=O)c3ccc(C)c(C)c3)c(=O)c3ccccc32)cc1	·	7%[76.3 µM]	·	·	·
Nc1nc(C2CC2)c(Sc2sc(N)nc2C2CC2)s1	-4	6.3µM*	0%	2%	5%
O=c1c(O)cccc2cc(O)c(O)c(O)c12	-9	14µM*	3%	-2%	-8%
COc1c(-c2ccc(O)c(O)c2)oc2cc(O)cc(O)c2c1=O	-8	35µM*	-6%	3%	·
O=C(NCc1ccc(F)cc1)c1ccc(NC(=O)N2CC3CCCN3c3ccccc32)cc1 (centres undefined)	·	16µM*	·	·	·
CCOc1ccc(-c2nonc2NC(=O)c2oc3c(C)c(C)ccc3c2C)cc1OCC	·	8%[76.3 µM]	·	·	·
O=C(NNc1ccc(C2CCCCC2)cc1)C(O)(c1ccccc1)c1cccs1 (centres undefined)	-9	20µM*	6%	-15%	-14%
N#CC1=C(SCC(=O)c2cc3ccccc3oc2=O)NC(=O)C(C#N)C12CCCC2 (centres undefined)	-7	22µM*	-9%	-5%	-9%
Oc1ccc(Nc2nc(-c3ccc4ccccc4c3)cs2)cc1	2	5.6µM*	10%	10%	?
O=C1NCCCC2c3cc(O)c4ccccc4c3OC12N1CCCCC1 (centres undefined)	0	25µM*	-7%	-5%	11%
CCCCOc1ccc(C(=O)N2CCN(CCc3ccncc3)CC2)cc1	·	-6%[76.3 µM]	·	·	·
C/C(=N\NC(=O)c1ccccc1F)c1ccc2c(c1)Nc1ccccc1S2	1	25µM*	5%	-2%	0%
CCOC(=O)c1ccccc1NC(=O)N1CCC(CN2CCCCC2)CC1	·	8%[76.3 µM]	·	·	·
Cc1ccc(C2CC(=O)Oc3cc4c(cc32)OCO4)cc1 (centres undefined)	-4	·	-4%[119 µM]	-2%[119 µM]	·
CN(C(=O)N1CCN(S(=O)(=O)c2ccccc2)CC1)c1ccccc1	-30	-15%	2%	-1%	35µM*
SMILES	GLA inh pH 4.5	GAA glycogen	GLA spleen mod	GAA spleen mod	GAA inhib
CCCCN1CCC[C@H]1CNC(=O)c1cc(C#N)c2ccccc2c1OC	·	·	7%	4%	·
O=C(NNc1ccc(-c2csnn2)cc1)c1ccccc1C(F)(F)F	0	9.9µM*	4%	4%	1%
COc1ccc(/C(=C\C(=O)O)c2nccc3cc(OC)c(OC)cc23)cc1OC	6	·	7%	5%	·
COC(=O)C1(C(=O)OC)C[C@@H]2CON=C2[C@H]1c1ccccc1	-7	·	5%	-8%	·
COc1ccc(C(=O)NNc2ccccc2)cc1OC	-3	22µM*	2%	2%	0%
COC(=O)C1=C(C(=O)OC)[C@@H]2N(Cc3ccccc3)c3ccccc3[C@@]23C[C@@H](C(=O)OC)N(S(=O)(=O)c2ccc(OC)cc2)C3=N1	-10	·	3%[17.5 µM]	2%[17.4 µM]	·
Cc1cc(NC(=O)NC2(C(F)(F)F)Oc3ccc(Cl)cc3O2)no1 (centres undefined)	-3	7.1µM*	-4%	-2%	-1%
CCn1c(-c2ccccc2)csc1=Nc1ccc(O)cc1	-4	13µM*	-2%	·	-6%
CCOc1c(Br)cc(CNc2ccc(N3CCOCC3)cc2)cc1OC	-4	35µM*	-5%	-7%	·
COc1ccc(OC)c(NC(=O)Nc2ccccc2C)c1	0	2%	4%	3%	?
O=C(OCC1CO1)C1CCCCC1C(=O)OCC1CO1 (centres undefined)	·	·	7%	-3%	·
CNC(=O)C1C(=S)NC(N)=C(C#N)C1c1ccccc1 (centres undefined)	4	22µM*	2%	2%	1%
Oc1ccc(NC(=S)Nc2ccccc2)cc1	22	11µM*!	2%	-2%	3%
CCCCCCCCCCCCCCC[C@@H](O)[C@H](CO)NC(C)=O	0	·	9%	1%	·
O=C(O)c1ccc(/C=N/n2cc(-c3ccccc3)[nH]c2=S)cc1	1	28µM*	10%	-1%	·
COc1cc(-n2c(=O)c3ccccc3n(Cc3cccc(Cl)c3)c2=O)cc(OC)c1OC	·	1%[76.3 µM]	·	·	·
O=C1/C(=C/c2ccc(O)c(O)c2)Oc2ccccc21	·	·	21%	2%	·
Nc1ccccc1C(=O)NNc1c2ccccc2nc2ccccc12	-1	40µM*	8%	1%	·
O=C(Nc1cc(NC(=O)c2ccccc2Cl)ccc1Cl)c1ccccc1	·	-13%[76.3 µM]	·	·	·
COc1ccc(-c2nc3cc(C)ccn3c2NCc2ccc3c(c2)OCO3)cc1	3	?	0%	-4%	?
CC(=O)OCC(CO)OC(C)=O (centres undefined) (tested in a mixture with another compound)	·	·	9%	1%	·
CCCCCCCC/C=C\CCCCCCCC(=O)OC[C@@H](O)COP(=O)(O)O	-6	·	-16%	1%	·

High-throughput results deposited in PubChem by National Center for Advancing Translational Sciences (NCATS).
